This note sets out measurements from PubChem BioAssay AID485313 (National Center for Advancing Translational Sciences (NCATS), 2010).

Each structure is given as a SMILES string. The whole screen tested about 320,000 compounds, of which about 7,600 (2.4%) were called active. Where a call stands in place of a potency, no number is given. Another 3% or so got no clear call; they are omitted. Calls come from the whole dose curve; as a rule, active = well fitted activation curve with a large enough effect; inconclusive = small, poorly fitted or top-dose-only effect; inactive = no such curve, though single readings can be large or run the other way. The full list was thinned out, with actives kept by preference.
Potency is the fitted concentration of half-maximal effect.

The nature of the experiment: qHTS Assay for NPC1 Promoter Activators. Note: nearly all actives have a fitted effect of over 60% in size. Conditions: Huh7 NPC1 promoter luciferase reporter, 24 h; series mostly up to 9.22 µM. The essentials:
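Luminescence from an NPC1 promoter-driven luciferase reporter in stably transfected Huh7 cells was measured after 24 h compound treatment at 37 °C, followed by 10 min ambient incubation with luciferase detection reagent.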
A general note: qHTS replaces the single test concentration by a dilution series.
As to `CC(=O)c1sc(NC(=O)CCCOc2ccccc2C)nc1C`, the Potency result was “inactive”.

In the case of `O=C(Nc1ccc(NC(=O)c2ccc3c(c2)OCO3)cc1)c1cccc(Cl)c1`, the Potency result is “inactive”.

Turning to `c1ccc(CN=C2Nc3ccccc3CS2)nc1`, the Potency is 2510 nM (active).

Regarding `CN(CC(=O)NCC(c1ccccc1)N1CCCC1)S(=O)(=O)c1ccc(Cl)cc1` (centres undefined), the Potency result was “inactive”.

As for `C=CCSc1ccc(S(=O)(=O)N2CCN(C)CC2)cn1`, the Potency entry was “inactive”.

For the compound `c1csc(-c2nnc(COc3ccc4c(c3)OCO4)o2)c1`, the Potency result was “inactive”.

Consider `CCc1cc(C(N)=O)c(NC(=O)c2ccc(OC)cc2)s1`, for which the Potency result is “inactive”.

On to `Cn1c(NC(=O)c2ccc3c(c2)OCO3)cc(=O)n(C)c1=O`, for which the Potency entry is “inactive”.

Turning to `COc1ccc(-c2nn(-c3ccccc3)cc2/C=C\C(=O)Nc2ccc(C(=O)O)cc2)cc1`, the Potency result is “inactive”.

As to `CCCC(NC(=O)c1ccco1)c1nc2ccccc2[nH]1` (centres undefined), the Potency result was “inactive”.

Turning to `CCc1ccc(NC(=O)N2CCN(c3ccccc3)CC2)cc1`, the Potency result is “inactive”.

Regarding `COc1cccc(C2=CC(=O)C[C@H](c3ccc(F)cc3)C2)c1OC`, the Potency entry is “inactive”.

`Cn1c(=O)c(C(=O)Nc2ncccn2)c(O)c2ccccc21`: the Potency was 2820 nM (active).

Consider `Cc1cc2nc(C)n(CCCNC(=O)Nc3ccccc3)c2cc1C`, for which the Potency result is “inactive”.

In the case of `Cc1ccc(C(=O)OCC(=O)Nc2ccc(Cl)cn2)cc1S(=O)(=O)N1CCOCC1`, the Potency entry was “inactive”.

Consider `COc1ccc(C(=O)OCC(=O)N2CC(=O)Nc3ccccc32)cc1Br`, for which the Potency entry was “inactive”.

As to `CN(C)c1ccc(-c2nnc(-c3cccnc3)o2)cc1`, the Potency was 1120 nM (active).

Consider `Cc1ccc(C(CC(=O)O)NC(=O)c2ccc(S(=O)(=O)N3CCCC3)cc2)cc1` (centres undefined), for which the Potency entry is “inactive”.

On to `CCn1c(=O)c(=O)n(CC)c2cc(N3CCCCC3)c(NC(=O)c3ccc(Cl)cc3)cc21`, for which the Potency result is “inactive”.

Take `Clc1ccc2nc(CSc3ccccc3)cn2c1`: the Potency was 501 nM (active).

Regarding `CCCC(=O)Nc1nc2ccc(NC(=O)c3c(F)c(F)c(OC)c(F)c3F)cc2s1`, the Potency result was “inactive”.

As to `Cn1c(CCN2CCCCCC2)nc2cc(NC(=O)Nc3ccccc3)ccc21`, the Potency is 4470 nM (active).

Take `O=C(COC(=O)C1(c2ccc(F)cc2)CCCC1)N1CCNC1=O`: the Potency entry is “inactive”.

As to `CCNc1nc(-c2cc3ccccc3o2)cs1`, the Potency is 2820 nM (active).

Take `Cc1ccc(-n2nc(C)c(C(=O)O)c2-n2cccc2)cc1`: the Potency result is “inactive”.

`O=C(COC(=O)c1ccc(Oc2ccccc2)cc1)Nc1nnc(-c2ccccc2)o1`: the Potency result is “inactive”.

For `Brc1ccc2nc(N3CCCC3)sc2c1`, the Potency is 2000 nM (active).

Regarding `COCCN(C(=O)CSCc1ccc(C)cc1)c1c(N)n(CC(C)C)c(=O)[nH]c1=O`, the Potency result is “inactive”.

For `O=S(=O)(NC1CCN(S(=O)(=O)c2ccc3c(c2)OCCO3)CC1)c1c(F)cccc1F`, the Potency entry is “inactive”.

For the compound `CN1CCC(N(C)S(=O)(=O)c2ccc(NC(=O)c3cccc(C#N)c3)cc2)CC1`, the Potency result is “inactive”.

`CC1(C)CC(=O)C=C(c2cccc3c2Oc2ccccc2S3)C1`: the Potency entry was “inactive”.

On to `COCCNC(=O)c1ccc2nc(Cc3ccc(OC)c(OC)c3)oc2c1`, for which the Potency result was “inactive”.

As to `CSCCC(NC(=O)COc1ccccc1)C(=O)N(C)CC(=O)Nc1ccc(C)cc1` (centres undefined), the Potency result was “inactive”.

Consider `Cc1ccccc1-n1c(C)cc(/C=C2\NC(=O)NC2=O)c1C`, for which the Potency was 3550 nM (active).

For the compound `CCN(c1ccccc1)S(=O)(=O)c1cc(C(=O)NCc2ccccn2)ccc1C`, the Potency result was “inactive”.

Turning to `O=C(Nc1cccc2ccccc12)c1onc2c1CCCC2`, the Potency result was “inactive”.

Take `Cn1c(=NC(=O)c2ccco2)sc2cccc(F)c21`: the Potency is 2510 nM (active).

For `COc1cc(C(c2c(NC(=O)c3ccco3)sc(C)c2C)N2CCOCC2)cc(OC)c1OC` (centres undefined), the Potency result was “inactive”.

Consider `CCN(CC)S(=O)(=O)c1ccc(-c2cn3ccc(C)cc3n2)cc1`, for which the Potency was 1260 nM (active).

In the case of `Cc1ccc(OCC(=O)Nc2ccc(-c3nc4ncccc4o3)cc2)cc1`, the Potency entry was “inactive”.

On to `Cc1csc(=O)n1CCC(=O)OCC(=O)NNC(=O)c1ccc(Br)cc1`, for which the Potency entry was “inactive”.

Regarding `CC(=O)c1c(C)[nH]c(C(=O)COc2ccc3c(C)cc(=O)oc3c2)c1C`, the Potency result was “inactive”.

Turning to `O=C(CN1CCc2cc3c(cc2C1)OCCCO3)Nc1ccccc1`, the Potency result is “inactive”.

As for `COc1ccc(-c2nc(SCC(=O)N3CCCC3)n[nH]2)cc1`, the Potency entry was “inactive”.

`C/C(=N\NS(=O)(=O)c1ccc(Br)cc1)c1cccs1`: the Potency entry is “inactive”.

On to `Cc1ccc(C(=O)CSc2nc3ccccc3c(=O)n2N)o1`, for which the Potency is 3980 nM (active).

Consider `O=C(CNC(=O)c1ccc2ccccc2c1)Nc1ncccc1O`, for which the Potency result was “inactive”.

On to `CN(C)/C=C/C(=O)c1ccccc1F`, for which the Potency result is “inactive”.

Take `Cc1ccc(C)c(C(=O)COC(=O)Cn2[nH]c(=O)c3ccccc3c2=O)c1`: the Potency result is “inactive”.

`Cc1cc(C(=O)NNC(=S)Nc2ccccc2C)cs1`: the Potency is 3160 nM (active).

Take `CCOC(=O)c1cc(C(C)C)sc1NC(=O)COC(=O)c1nccnc1N`: the Potency result is “inactive”.

In the case of `O=C(NCCSc1ccccc1)c1ccco1`, the Potency is 3160 nM (active).

As to `CCn1nc(C(=O)NNC(=O)C2CSC3(C)CCC(=O)N23)c2ccccc2c1=O` (centres undefined), the Potency result was “inactive”.

Take `COc1ccc(S(=O)(=O)N2CCOCC2)cc1NC(=O)CC1CC2CCC1C2` (centres undefined): the Potency entry was “inactive”.

As to `Cc1ccc(-n2c(C)cc(C(=O)CN3C(=O)C(=O)N(C4CCCC4)C3=O)c2C)cc1`, the Potency entry was “inactive”.

Regarding `CCCn1c(CCNc2nc(-c3ccc(OC)cc3)cs2)nc2ccccc21`, the Potency result is “inactive”.

Turning to `COc1ccc(Cn2c(O)c(/C=C3/C=CC=N3)c(=O)[nH]c2=O)cc1`, the Potency result is “inactive”.

Regarding `CCN(CC)CCn1c2c(c(SCC(=O)Nc3nc4ccccc4s3)nc1=O)CCCC2`, the Potency entry is “inactive”.

`COc1ccc(NC(=O)Nc2cccc3cccnc23)cc1`: the Potency result was “inactive”.

In the case of `NC(=O)NCCCC(=O)O`, the Potency result is “inactive”.

On to `Cn1c(N)c(C(=O)COC(=O)COc2ccc(Cl)cc2)c(=O)n(C)c1=O`, for which the Potency result is “inactive”.

Take `Cc1ccc2cc3cc(C(=O)N4CCCCCC4)oc3nc2c1`: the Potency is 1120 nM (active).

Consider `CCCCc1ccc(NC(=S)NCCCN2CCOCC2)cc1`, for which the Potency entry was “inactive”.

In the case of `Nc1ccc(-c2sc(N)nc2-c2ccccc2)cc1`, the Potency entry is “inactive”.

As for `CC1CC(=O)Nc2ccccc2N1C(=O)COc1ccc2cc(Br)ccc2c1` (centres undefined), the Potency entry is “inactive”.

On to `Cc1ccc(/C=C/C(=O)OCC(=O)NCc2ccc(Cl)cc2)o1`, for which the Potency result is “inactive”.

For the compound `COc1ccc(COCC(O)CN2CCC(C(N)=O)CC2)cc1` (centres undefined), the Potency result is “inactive”.

As for `Cc1ccccc1Nc1nc(-c2cccnc2)cs1`, the Potency is 1780 nM (active).

`Cc1nn2c(=O)cc(COC(=O)c3ccc(NC(=O)C(C)(C)C)cc3)nc2s1`: the Potency result was “inactive”.

`O=C(Nc1cc(C(F)(F)F)ccc1Cl)c1cc(C2CC2)on1`: the Potency result was “inactive”.

As to `CCc1ccccc1NC(=O)CN(C)C(=O)c1cc(C2CC2)nn1-c1ccccc1`, the Potency entry was “inactive”.

Turning to `Cc1ncc(CC(=O)n2cc(C(=O)c3cc(Cl)ccc3O)cn2)s1`, the Potency result is “inactive”.

`CN(CC(=O)Nc1ccc(OC(F)(F)F)cc1)C(=O)C1CCC1`: the Potency entry is “inactive”.

As for `Cc1ccc(S(=O)(=O)NCCC(=O)NCc2ccc(Cl)cc2)cc1C`, the Potency result is “inactive”.

On to `Cc1ccccc1C(=O)NC(=S)Nc1ccc(N2CCN(C(=O)c3ccccc3)CC2)cc1`, for which the Potency entry is “inactive”.

For the compound `CCN(CC(=O)Nc1ccccc1OC)C(=O)CC1CC2CCC1C2` (centres undefined), the Potency entry is “inactive”.

For the compound `COc1ccc(C(=O)NCCSc2ccccc2C)cc1`, the Potency was 1260 nM (active).

In the case of `Cc1ccccc1OCC(=O)Nc1ccc(N2CCN(C(=O)C(C)C)CC2)c(Cl)c1`, the Potency result was “inactive”.

For the compound `Cc1cc(Cl)ccc1OCc1nc(-c2ccncc2)no1`, the Potency is 2820 nM (active).

As to `CC(=O)Nc1ccc(S(=O)(=O)NC(C)C(=O)OCCOc2ccc(F)cc2)cc1` (centres undefined), the Potency entry was “inactive”.

Take `O=[N+]([O-])c1ccc2c(c1)Nc1nc3ccccc3nc1N2`: the Potency entry is “inactive”.

As for `C=CCn1c(C)cc(C2=NNC(=NCC)SC2)c1C`, the Potency entry is “inactive”.

With `CCC(=O)Nc1ccc(C(=O)Nc2cccc(OC)c2)cc1`, the Potency entry was “inactive”.

`Cc1ccc(C)c(NC(=O)C(c2ccccc2)N2CCN(CC(=O)NC3CC3)CC2)c1` (centres undefined): the Potency entry is “inactive”.

As to `Cc1c(C(C)CCCO)oc(=O)c2c1Oc1c(C)c(C(C)C[C@@H](C)O)oc(=O)c1C2` (some centres undefined), the Potency entry is “inactive”.

For `CCOc1ccc(NC(=O)COC(=O)C2CCC(=O)N2)c([N+](=O)[O-])c1` (centres undefined), the Potency entry was “inactive”.

Take `Cc1ccc(-c2csc(NC3OC(=O)c4ccccc43)n2)cc1` (centres undefined): the Potency entry was “inactive”.

As for `Cc1ccccc1-c1nnn(CC(=O)c2ccc(S(=O)(=O)N3CCCC3)cc2)n1`, the Potency result is “inactive”.

Consider `O=C(CCc1nc(-c2ccccc2)no1)Nc1cccc(C(=O)NC2CC2)c1`, for which the Potency entry is “inactive”.

As to `Cc1ccc(S(=O)(=O)N2CCCCC2)cc1C(=O)N1CCN(CCO)CC1`, the Potency entry was “inactive”.

In the case of `CN(CC(=O)Nc1ccc(F)c(F)c1F)C(=O)Cn1cnc2c1c(=O)n(C)c(=O)n2C`, the Potency result is “inactive”.

`O=C(Nc1ccc2c(c1)OCCO2)C1CCCC1`: the Potency result was “inactive”.

`COc1ccc(OC)c(S(=O)(=O)n2c([N+](=O)[O-])cnc2C)c1`: the Potency result was “inactive”.

Turning to `CC1CCCC(NC(=O)c2cc(S(=O)(=O)N3CCCCC3)ccc2Cl)C1C` (centres undefined), the Potency result was “inactive”.

In the case of `COc1ccc(C(=O)Nc2ccc(F)cc2F)cc1`, the Potency is 3160 nM (active).

On to `CCC1CCC2(CC1)NC(=O)N(CC(=O)Nc1ccc(OC)cc1)C2=O` (centres undefined), for which the Potency result is “inactive”.

Turning to `O=C(Nc1ccncc1)c1ccc([N+](=O)[O-])cc1Cl`, the Potency result was “inactive”.

For `CCC(C)NC(=O)CCCc1ccccc1` (centres undefined), the Potency entry was “inactive”.

`Cc1nn(-c2ccc([N+](=O)[O-])cc2)c(N)c1-c1ccccc1`: the Potency was 1580 nM (active).

On to `CCOC(=O)c1sc(N)c(C#N)c1COC(=O)C1=COCCO1`, for which the Potency entry is “inactive”.

Turning to `Cc1ccccc1OCC(=O)Nc1ccc2c(c1)ncn2C`, the Potency was 6310 nM (active).

For `Cc1ccc(S(=O)(=O)Nc2nc(C)cc(N/N=C/c3ccc(O)cc3)n2)cc1`, the Potency result is “inactive”.

Take `CCN(CC(=O)Nc1ccc(OC)cc1)C(=O)CSCc1ccc(C)cc1`: the Potency entry was “inactive”.

As for `Cn1c(CCN2CCCC2)nc2cc(NS(=O)(=O)c3ccccc3)ccc21`, the Potency result was “inactive”.

Regarding `Cc1ccccc1OCCC(=O)OCC(=O)NCCc1ccc(S(N)(=O)=O)cc1`, the Potency entry is “inactive”.

For the compound `O=C(NCC(=O)N1CCCCCCC1)c1ccccc1Cl`, the Potency result was “inactive”.

For `O=C(COc1cccc(-n2cnnn2)c1)NCCC1=CCCCC1`, the Potency result was “inactive”.

Consider `O=C(NC1=NCCS1)c1ccc(Cl)s1`, for which the Potency is 2510 nM (active).

As for `CC1CCCC(C)N1C(=O)CSc1nnnn1C1CCCC1` (centres undefined), the Potency result was “inactive”.
